Compound activity (PubChem BioAssay)
Hits are enriched below; roughly 2.8% of the tested compounds scored in any of these assays.
KDM5B inhibitor – blocks human KDM5B histone demethylase activity. Potency, µM (top dose mostly 57.7 µM), hits mostly inhibitors. 220,000 tested, 2.6% active. Q9UGL1. KDM5B demethylase, FDH-coupled NADH fluorescence (FDH is formaldehyde dehydrogenase); further: potency means the concentration at half of the fitted maximal effect; 0% is about no effect; nearly all actives have a fitted effect of over 70% in size
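Here, H3K4me3 peptide (12.5 µM in substrate mix) is demethylated by KDM5BΔAP, 200 nM final, after 10 min compound exposure. Formaldehyde product is coupled through FDH (0.25 U/mL in mix) to NADH fluorescence; 30-min ΔRFU feeds dose-response curves.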
SNCA expr inhib – reduces expression of the alpha-synuclein gene; 140,000 tested, 0.17% active; AID 1671194; Potency, µM (titrated, usually from 57.2 µM), without a hit: top-dose activity change, negative = inhibition, usual class: inhibitors; HEK-293 SNCA-luciferase knock-in, luminescence, 24 h;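 further: potency means the concentration at half of the fitted maximal effect; plate controls were DMSO cells for no effect and cell-free wells for full effect; nearly all actives have a fitted effect of over 45% in size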
HEK293 viab – reduces viability of HEK-293 SNCA reporter cells; AID 1671193; Potency, µM (top dose mostly 57.1 µM), inactives show at the top dose activity change, negative = cytotoxicity, hits mostly cytotoxic; 150,000 tested, 0.12% active; HEK-293-SNCA-luc viability, GF-AFC fluorescence, 24 h;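 further: potency means the concentration at half of the fitted maximal effect; 0% = DMSO-treated cells and -100% = medium-only wells without cells; nearly all actives have a fitted effect of over 30% in size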
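HEK-293-SNCA-luc cells (1500/well) plated 24 h, then exposed 24 h to a dilution series; GF-AFC added 30 min at 37C, fluorescence 405/540 nm; normalised to medium-only and DMSO wells, Hill fit.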
IP6K1 inh – blocks human inositol hexakisphosphate kinase 1; IP6K1 kinase, ADP-Glo luminescence, 2 h; active compounds read low; activity change, % (series mostly up to about 58 µM); 140,000 tested, 0.81% active; in the data active means activity change below about -25%; further: on the % scale 0 is the no-effect control and ±100 the full control effect
Target sequence (Q92551 whole entry, looked up): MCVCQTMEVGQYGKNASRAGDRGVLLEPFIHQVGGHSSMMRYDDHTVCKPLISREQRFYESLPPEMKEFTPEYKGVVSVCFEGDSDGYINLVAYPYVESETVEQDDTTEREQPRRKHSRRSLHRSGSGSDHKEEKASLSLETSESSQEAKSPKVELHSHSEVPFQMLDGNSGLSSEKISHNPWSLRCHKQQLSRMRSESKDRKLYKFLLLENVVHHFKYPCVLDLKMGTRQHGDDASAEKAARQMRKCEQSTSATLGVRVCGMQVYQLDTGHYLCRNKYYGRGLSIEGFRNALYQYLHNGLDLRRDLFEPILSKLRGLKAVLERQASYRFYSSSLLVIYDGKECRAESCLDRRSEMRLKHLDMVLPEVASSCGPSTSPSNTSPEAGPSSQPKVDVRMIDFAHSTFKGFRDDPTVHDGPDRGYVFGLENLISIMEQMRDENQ
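ADP-Glo luminescence measures ADP made by human IP6K1 during a 2 h RT reaction with ATP/IP6 (mix at 1.3 mM/130 uM); top library doses 57.5 and 19.1 uM final.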
Starred values were filed as active, the others as inactive; i = inactive; ? = inconclusive; / = not tested or not shown; [ ] = dose if it differs, or a comment. Unless noted, the call rests on the fitted dose curve; in most records, active means well fitted curve in the direction sought with a large enough effect; inconclusive means small, poorly fitted or top-dose-only effect, or another doubt; inactive means no such curve, though single readings can be large; an effect the other way counts as inactive or inconclusive.

SMILES | KDM5B inhibitor | SNCA expr inhib | HEK293 viab | IP6K1 inh
COc1ccc(C(=O)N2CCN(c3nc4c(OC)cccc4s3)CC2)cc1OC | i | -8% | -1% | 6
COCc1ccc2c(c1)c(OC(C)(C)C(=O)NC1CCN(C)CC1)nn2CCC(C)C | 35µM* | 2%[87.6 µM] | -1%[87.6 µM] | -8
Cc1ccc(-c2cnc(CCC(=O)N(C)CC(=O)Nc3ccccc3Br)o2)cc1C | i | / | / | /
C1=C/COCc2cc(ccc2OCCN2CCCC2)Nc2nccc(n2)-c2cccc(c2)COC/1 | / | / | 9.5µM* | -14
COc1ccccc1NC(=O)c1c(C)oc2ccn(Cc3ccc(F)cc3)c(=O)c12 | 32µM* | ? | -16% | 25
O=c1cc(N2CCOCC2)oc2c(NCC3CCOCC3)nccc12 | 32µM* | ? | ? | -10
O=C(c1cc2ccccc2o1)N(Cc1ccc(F)cc1)C1CC1 | i | / | / | /
O=C(Nc1cc(F)cc(F)c1)N1CCCC2(C1)Nc1cccnc1NC2=NC1CCCC1 (stereo not drawn) | 14µM* | -17% | -14% | 0
Cc1noc(-c2cccn3c(CNC(=O)c4ccc(F)c(Cl)c4)nnc23)n1 | 14µM* | 4% | -9% | 20
COc1ccc(-c2cc(C(=O)N3CCOCC3)c3c(C4CCNC4)nn(C)c3n2)cc1 (stereo not drawn) | 79µM* | 1% | -2% | 1
COc1ccccc1-c1nc2nccc(-c3cc4ccccc4o3)n2n1 | 25µM* | 11% | -28% | 7
O=C(CCC1CCCN(S(=O)(=O)c2ccccc2)C1)NCC1CC1 (stereo not drawn) | 20µM* | 7% | -5% | -2
CCc1noc(-c2cccn3c(CNC(=O)c4cc(C)cc(C)c4)nnc23)n1 | ? | -6% | 14% | -1
COCC1CN(Cc2ccc(Br)s2)CC12CCNCC2 (stereo not drawn) | 10µM* | -15% | -14% | 3
O=C(c1ccc2c(c1)OCO2)N1CC2(C1)C(=O)Nc1ccccc12 | i | -5% | -2% | -16
Nc1ccc(NS(=O)(=O)c2cccc(Cl)c2Cl)cc1[N+](=O)[O-] | i | / | / | /
CCc1ccc(CNC(=O)C2CCN(C(=O)N3CC(CC)Oc4ccc(C)cc43)CC2)cc1 (stereo not drawn) | i | ? | ? | 4
COc1ccc(OC)c(NC(=O)Cn2c(-c3cccc(Cl)c3)nc(C)c(CCO)c2=O)c1 | i | -25% | -12% | -5
Cc1ccc(CNC(=O)COC(=O)c2ccc3c(c2)NC(=O)CS3)cc1 | i | / | / | /
Cc1ccc2oc(C(=O)Nc3ccc(S(N)(=O)=O)cc3)cc(=O)c2c1 | i | / | / | /
COc1ccccc1-c1nc(N2CCOCC2)cc2c1CN(Cc1cnn(C)c1)C2=O | 35µM* | 4%[87.6 µM] | 2%[87.6 µM] | 23
COc1ccc2nc3n(c2c1)[C@@H](CNC(=O)C1CCOCC1)COC3 | 40µM* | -3%[87.6 µM] | -14%[87.6 µM] | 1
CN1C(=O)CC[C@H]1c1cccnc1 | / | -3% | -4% | -14
CC(=O)NCC(=O)NC1CC(C)(C)Cc2nc(N(C)Cc3ccccc3)ncc21 (stereo not drawn) | 32µM* | -12% | 5% | 30
CCOc1ccc(C(=O)Nc2nonc2CC)cc1 | i | / | / | /
SMILES | KDM5B inhibitor | SNCA expr inhib | HEK293 viab | IP6K1 inh
O=C(c1cnccn1)N1C[C@@H]2OCC(=O)N(CC3CCCCC3)[C@@H]2C1 | ? | -3%[87.6 µM] | -1%[87.6 µM] | 16
COc1ccccc1-c1[nH]nc2ncc(-c3ccccc3F)nc12 | 35µM* | -16%[87.6 µM] | 29%[87.6 µM] | 32
O=C(c1ccc(-c2ncc3cnc(C4=CCOCC4)cn23)cc1)N1CC[S+](=O)([O-])CC1 | 35µM* | 9%[87.6 µM] | -4%[87.6 µM] | -12
CCN(CC)C(=S)Nc1c(C)cccc1C | i | / | / | /
O=C(c1ccc(-c2ncc3cnc(-c4cccc(F)c4)cn23)cc1)N1CCc2cccnc21 | ? | 28µM* | 25µM* | -17
COCC(=O)N1CCc2c(sc3ncnc(N4CCN(C)CC4)c23)C1 | i | -3% | 5% | -1
C[S+](=O)([O-])c1cccc(-c2cnc3[nH]cc(CC(N)=O)c3c2)c1 | i | 1%[87.6 µM] | -5%[87.6 µM] | -22
COc1cc(-c2nc(-c3c(C)noc3C)cc3[nH]c(C)cc23)ccn1 | 32µM* | 56%[87.6 µM] | -16%[87.6 µM] | -17
CC1(C)CC[C@]2(C(=O)O[C@@H]3O[C@H](CO)[C@@H](O)[C@H](O)[C@H]3O)CC[C@]3(C)C(=CCC4[C@@]5(C)C[C@H](O)[C@H](O[C@@H]6OC[C@@H](O)[C@H](O)[C@H]6O)[C@@](C)(CO)C5CC[C@]43C)C2C1 (stereo partly drawn) | / | / | -11%[12.5 µM] | 1
COc1ccc(OCC2(C)COc3ccc(C(=O)Nc4ccccc4)cc3N2)cc1 (stereo not drawn) | 28µM* | -13%[87.6 µM] | -23%[87.6 µM] | 1
Cc1cc(-c2nc(-c3c(C)noc3C)cc3c2cc(C)n3CCN(C)C)ccn1 | 35µM* | 20%[87.6 µM] | -4%[87.6 µM] | -7
CC#CCn1cc2c3c(cccc31)[C@H](CC(C)C)N[C@H](C(=O)NCCN(C)C)C2 | ? | -10%[87.6 µM] | -12%[87.6 µM] | -11
O=C(Nc1ccccc1Cl)C1CCCN(Cc2cccc(-c3cccs3)c2)C1 (stereo not drawn) | / | / | / | 11
COc1cc(OC)cc(C(=O)N2CCCC3(C2)Nc2cccnc2NC3=NC2CCCC2)c1 (stereo not drawn) | 28µM* | 6% | -12% | 5
CCOC(=O)[C@@H]1CN(C(=O)CCc2ccccc2)[C@H]2c3ccccc3O[C@@H]12 | / | / | / | 10
O=C(N[C@@H]1C[C@H](Cn2cc(CN3CCS(=O)(=O)CC3)nn2)[C@@H](O)[C@H]1O)C1CCCC1 | ? | 17% | 2% | -4
COc1ccc2c(c1)C(C[C@H]1CN(C(=O)C(C)(C)C)CC[C@H]1CC(=O)O)=NCC2 | 35µM* | -35%[87.6 µM] | 4%[87.6 µM] | 11
COc1ccccc1-c1ccnc(N[C@H]2CO[C@H]3[C@@H]2OC[C@@H]3NC(=O)c2ccccc2)n1 | 35µM* | -16%[87.6 µM] | -2%[87.6 µM] | -8
Cc1ncc2n1C(=O)N(C1CCN(Cc3ccncc3)CC1)C2 | 40µM* | 15%[87.6 µM] | ? | 7
CC(C)(C)CC(=O)Nc1nc2c(s1)C[C@@H]1[C@](C)(CO)[C@H](O)CC[C@@]1(C)[C@@H]2CC(=O)NC1CCCCC1 | i | 3% | 0% | -4
CN(C)/C=C/C(=O)c1ccc([N+](=O)[O-])cc1 | i | / | / | /
c1cn(-c2ccc3ncsc3c2)c(-c2cc3n(n2)CCCNC3)n1 | 3.5µM* | 18% | -18% | -1
CCCn1nc(C)cc1CN(C)c1ccc(NC(=O)c2ccc(OC)cc2)cc1C(=O)O | i | / | / | /
CC1=C[C@@H](CN2CCN(c3ccccn3)CC2)[C@H](C(C)C)C[C@H]1Cc1nnc(-c2ccc(C)cc2)o1 | ? | ? | ? | -6
CC(=O)N[C@H]1CO[C@H]2[C@@H]1OC[C@@H]2Nc1nccc(-c2cccc(F)c2)n1 | 35µM* | ? | 3%[87.6 µM] | -8
SMILES | KDM5B inhibitor | SNCA expr inhib | HEK293 viab | IP6K1 inh
CN(C)C[C@@H]1CN(c2ncccn2)C[C@H]1NS(=O)(=O)c1cc(F)ccc1F | ? | 0% | 2% | 2
N#Cc1cccnc1-c1ccc(C(=O)N2CCC(N[S+](=O)([O-])c3cccs3)CC2)cc1 | / | 26% | 9%[12.5 µM] | 7
O=C(NCc1cccc(F)c1)c1ccc2c(c1)CC(=O)N2Cc1ccccc1 | i | 13µM* | -2% | -3
COc1ccc(-c2noc([C@@H]3C[C@@H](O)CN3Cc3cc4ccccc4o3)n2)cc1 | 32µM* | 38%[87.6 µM] | -10%[87.6 µM] | 3
Cc1cccc(C)c1Nc1c(-c2ccccc2O)nc2cnccn12 | i | / | / | /
O=C(NCc1ccnc2[nH]ccc12)c1ccccc1Cl | 35µM* | 8%[87.6 µM] | 3%[87.6 µM] | 10
O=C1NC2(CCN(Cc3ccsc3)C2)Oc2ccccc21 (stereo not drawn) | i | 74%[87.6 µM] | 6%[87.6 µM] | 1
COc1ccc(NC(=O)c2cc3n(n2)CC(c2ccc4c(c2)OCO4)OC3)cc1 (stereo not drawn) | ? | -3% | -8% | 28
